The panel holds about 79,000 compounds, 15% with a hit somewhere; the sample as a whole holds those more often. Cut-off read from the data, not from the text of the source: active = growth inhibition above about 70%; inactive = the rest.
Legend:
[1] = NCI Yeast Anticancer Drug Screen. Data for the rad50 strain (AID 155);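 note: 0% = growth of vehicle-only cultures of the same strain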; settings: S. cerevisiae rad50 strain growth inhibition; at 50.0 µM; stronger effect = higher value
In short: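 Yeast carrying a defined DNA repair defect were exposed to test compounds, and growth was compared with vehicle-treated controls to give percent inhibition.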

[2] = NCI Yeast Anticancer Drug Screen. Data for the mec2-1 strain (AID 157); settings: S. cerevisiae mec2-1 strain, at 50.0 µM, stronger effect = higher value
In short: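 Yeast mec2-1 mutant treated with compound. Readout: growth inhibition vs vehicle controls.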

[3] = NCI Yeast Anticancer Drug Screen. Data for the sgs1 mgt1 strain (AID 161);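 note: 0% = growth of cultures given vehicle only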; settings: S. cerevisiae sgs1 mgt1 strain, at 50.0 µM, stronger effect = higher value
In short: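 Genetically altered yeast, compound exposure, growth inhibition relative to vehicle.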

[4] = NCI Yeast Anticancer Drug Screen. Data for the cln2 rad14 strain (AID 165);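 note: 0% = growth equal to vehicle treated cultures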; settings: S. cerevisiae cln2 rad14 strain, at 50.0 µM, stronger effect = higher value
In short: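 cln2 rad14 yeast strain; compound exposure; growth inhibition read vs vehicle controls.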

[5] = NCI Yeast Anticancer Drug Screen. Data for the bub3 strain (AID 167); settings: S. cerevisiae bub3 mutant strain, at 50.0 µM, stronger effect = higher value
In short: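 Compounds were applied to a genetically altered yeast strain carrying a cell-cycle control defect. Growth inhibition was scored against vehicle-treated controls.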

[6] = NCI Yeast Anticancer Drug Screen. Data for the mlh1 rad18 strain (AID 175); settings: S. cerevisiae mlh1 rad18 strain growth inhibition; at 50.0 µM; stronger effect = higher value
In short: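 Yeast w/ defined DNA-repair lesions; compound exposure; growth vs vehicle controls → % inhibition.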

Measured: growth inhibition

O=P(c1ccccc1)(c1ccccc1)N1CC1c1ccccc1 (configuration not stated)
inactive: [1] 8.95% | [2] 12.9% | [3] 3.2% | [4] -3.45% | [5] 4.6% | [6] 10.1%

COc1ccc2c(c1OC)Oc1c(OC)ccc3c1C(C2)N(C)C[C@@H]3O (some centres not stated)
inactive: [1] 10.1% | [2] 3.25% | [3] -7.6% | [4] -0.6% | [5] 26.1% | [6] -5.5%

COc1cc(CC(=O)O)ccc1O
inactive: [1] 11.8% | [2] -21.3% | [3] -26.7% | [4] -18.4% | [5] 1.45% | [6] -0.55%

COc1cccc(C2C(C(=O)O)=C(CO)Oc3cc4c(cc32)OCO4)c1 (configuration not stated)
inactive: [1] 21.4% | [2] 15.8% | [3] 21.9% | [4] 13.6% | [5] 12.6% | [6] 15.2%

O=C(Nc1ccn(C2OC(CO)C(O)C2O)c(=O)n1)Nc1ccn(C2OC(CO)C(O)C2O)c(=O)n1 (configuration not stated)
inactive: [1] 22.5% | [2] -17.6% | [3] -4.95% | [4] -35.8% | [5] -1.2% | [6] 17.6%

O=P(OC1=NCCN1Cc1ccccc1)(OC1=NCCN1Cc1ccccc1)N1CC1
inactive: [1] 16.9% | [2] 5.6% | [3] 21.7% | [4] 32.4% | [5] 3.75% | [6] -6.2%

CC12CCC(C/C1=N\NC(N)=O)C2(C)C (configuration not stated)
inactive: [1] 4.2% | [2] -16.6% | [3] -18.2% | [4] 2.55% | [5] -19.9% | [6] -1.45%

CC1([N+](=O)[O-])COC2(CCCCC2)OC1
inactive: [1] 18.2% | [2] 9.75% | [3] -6.1% | [4] -22.1% | [5] 4.3% | [6] 24.2%

O=C(O)CSc1ncnc2nc[nH]c12
inactive: [1] 1.6% | [2] -30.2% | [3] 1.9% | [4] 27.6% | [5] -5.25% | [6] -12.9%

O=S(=O)(SC1=NCCN1)c1ccc2ccccc2c1
inactive: [1] -2.75% | [2] -5.15% | [3] -15.1% | [4] 6.65% | [5] -3% | [6] -41.5%

c1ccc(CN(CCNc2ccccc2)c2ccccc2)cc1
inactive: [1] 13.2% | [2] 48.4% | [3] 46.2% | [4] 5.1% | [5] 50.6% | [6] 3.7%

NC(=O)C(N)C(N)=NCc1ccccc1 (configuration not stated)
inactive: [1] 10% | [2] 1.35% | [3] 4.15% | [4] -7.25% | [5] -2.3% | [6] 13.5%

Fc1nc2nc(C(F)(F)F)[nH]c2nc1F
inactive: [1] 15.8% | [2] -0.85% | [3] -23.9% | [4] -59.5% | [5] 0.85% | [6] 7.6%

Nc1nnc(-c2ccccc2)nn1
inactive: [1] 4.05% | [2] 4% | [3] 12.1% | [4] -1.15% | [5] 6.55% | [6] 9.25%

CC1=CC(=O)CCC1c1ccccc1 (configuration not stated)
inactive: [1] -52.6% | [2] -4.75% | [3] -19.8% | [4] 0.8% | [5] -10.4% | [6] -5.95%

C1=CCc2cc3c(cc2=C1)C=c1ccccc1=3
inactive: [1] -12.3% | [2] -19.4% | [3] -11.2% | [4] -5.9% | [5] -8.2% | [6] -19.4%

CC1CN(C(C)(C)C)CO1 (configuration not stated)
inactive: [1] -0.3% | [2] -10.4% | [3] -18.6% | [4] 8.3% | [5] -26.5% | [6] -25.6%

O=Cc1cc2c(cc1Br)OCO2
inactive: [1] 39.7% | [2] 16.1% | [3] 22.3% | [4] 10.2% | [5] -25.6% | [6] 8.3%

COc1cc2cc(C)c(C)cc2cc1OC
inactive: [1] -5.8% | [2] 13.7% | [3] -4% | [4] -22.9% | [5] -21.9% | [6] 5.65%

CC1C=CCCC1COC(=O)C(=O)OCC1CC=CCC1C (configuration not stated)
inactive: [1] 32.7% | [2] 0.15% | [3] 28.1% | [4] 9.25% | [5] 31.9% | [6] 19.9%

CN(C)c1ccc(Cc2ccc(N(C)C)cc2)cc1
inactive: [1] -4.1% | [2] -6.3% | [3] -16.9% | [4] -23.6% | [5] 10.4% | [6] 7%

c1ccc(C2(c3ccccc3)c3ccccc3-c3ccccc32)cc1
inactive: [1] -16.2% | [2] 17.4% | [3] 20.3% | [4] -17.9% | [5] -26.9% | [6] 2.2%

N#C/C(=C\c1ccc(Cl)cc1)C(=O)N/N=C/c1ccc(Cl)cc1
inactive: [1] 24.6% | [2] 27.1% | [3] 33% | [4] 1.35% | [5] 5.75% | [6] 27.9%

CC1C2(C)OC(=N)C(C#N)(C(c3ccccc3)O2)C1(C#N)C#N (configuration not stated)
inactive: [1] 8.7% | [2] -5.15% | [3] -13.4% | [4] 6.25% | [5] -3.2% | [6] -23.6%

Nc1cc(Nc2ccc(Cl)[nH]c2=S)nc(N)n1
inactive: [1] 31.1% | [2] 13.8% | [3] 11.5% | [4] 20.6% | [5] 18.4% | [6] 15.2%

CC1=CC2=NC(=O)C(c3ccccc3)C(=O)N2C=C1 (configuration not stated)
inactive: [1] -1.05% | [2] -27.4% | [3] -9.95% | [4] 12.8% | [5] 7.5% | [6] -19.8%

CC(CC(O)CCCN(C)C)CC(C)(C)C (configuration not stated)
inactive: [1] 46.5% | [2] 39.8% | [3] 43.4% | [4] 22.1% | [5] 24.3% | [6] 37.5%

O=C(N=c1nc(NC(=O)c2ccccc2)ss1)c1ccccc1
inactive: [1] -0.25% | [2] 7.7% | [3] -2.8% | [4] -42.2% | [5] -17.1% | [6] 13.2%

NC(=O)C(Cc1ccccc1Cl)c1ccccc1 (configuration not stated)
inactive: [1] -7.6% | [2] -2.9% | [3] -2.75% | [4] -43% | [5] -8.35% | [6] 12.7%

CCC(CC)C(=O)NC(=O)NC(N)=O
inactive: [1] 2.7% | [2] 1.4% | [3] 3.35% | [4] -4.7% | [5] 6.55% | [6] -3.55%

S=c1nc[nH]c2c1ncn2C1CCCC1
inactive: [1] -2.25% | [2] -4.75% | [3] -4.55% | [4] -14.9% | [5] -0.3% | [6] -3.1%

CCOC(=O)/C(=C\c1ccccc1)c1nc2ccccc2[nH]1
inactive: [1] -1.2% | [2] -13.2% | [3] -15.4% | [4] -15.5% | [5] -14.7% | [6] -13.6%

Nc1nc(N)c(N2CCN(Cc3ccccc3)CC2)c(Cl)n1
inactive: [1] 30.1% | [2] 10.8% | [3] 33.1% | [4] 18.9% | [5] 18.3% | [6] 27.4%

CN(C)C1=NS(=O)(=O)N=C(N(C)c2ccccc2)O1
inactive: [1] 14.5% | [2] 6.65% | [3] 6.45% | [4] 16.8% | [5] 8.15% | [6] 10.5%

O=C(O)c1cnccn1
inactive: [1] 18.8% | [2] 4.3% | [3] 16.9% | [4] 12.6% | [5] 1.2% | [6] 17.9%

COc1ccc2c(c1)[n+](=O)c(C(=O)C/C(=N/OCCCc1ccccc1)C(=O)NC13CC4CC(CC(C4)C1)C3)c(C)n2[O-]
inactive: [1] -1.3% | [2] -3.2% | [3] -19.4% | [4] 17.1% | [5] 3.85% | [6] -4.6%

CC(=O)OCC(C)(C)COC(C)=O
inactive: [1] 2.6% | [2] 1.65% | [3] -11.6% | [4] -7.9% | [5] -5.25% | [6] -11.2%

ClC(c1ccccc1)c1cccc2ccccc12 (configuration not stated)
inactive: [1] 30.6% | [2] -2.45% | [3] 7.7% | [4] 21.5% | [5] 11.8% | [6] 41.6%

Clc1ccc2ncccc2c1
inactive: [1] 29.8% | [2] 18% | [3] 7.7% | [4] -24.1% | [5] 7.95% | [6] 17%

CCc1ccc(CC(=S)N2CCOCC2)cc1
inactive: [1] 4.2% | [2] 1.45% | [3] 5.55% | [4] -1.7% | [5] -15.9% | [6] -3.9%

COC(=O)c1ccc(N(C)CCC(=O)COC(C)=O)cc1
inactive: [1] 17.9% | [2] 9.7% | [3] 12% | [4] -10.2% | [5] 7.6% | [6] 10.3%

CC(C)(Oc1ccc(/C=C/C(=O)c2ccc(Cl)cc2)cc1)C(=O)Nc1c(Cl)cccc1Cl
inactive: [1] 0.85% | [2] -2.05% | [3] 2.6% | [4] 12.1% | [5] 12.8% | [6] 19%

Source: PubChem BioAssay (NCI)
